PI5P4Ka inh = qHTS for Inhibitors of phosphatidylinositol 5-phosphate 4-kinase (PI5P4K); AID 652105, 2013; max response, %; 1.2% of 330,000 active; PI5P4Kalpha enzyme, ADP-Glo luminescence, 60 min; hits give low values; Phosphatidylinositol 5-phosphate 4-kinase type-2 alpha (Homo sapiens), P48426; active = max response of -50% or lower; inconclusive = between -30% and -50%; inactive = -30% or higher; also: value at the top dose of about 77 µM; % is scaled to controls: 0 for no effect and ±100 for the full control effect
Target sequence (P48426 whole entry, looked up): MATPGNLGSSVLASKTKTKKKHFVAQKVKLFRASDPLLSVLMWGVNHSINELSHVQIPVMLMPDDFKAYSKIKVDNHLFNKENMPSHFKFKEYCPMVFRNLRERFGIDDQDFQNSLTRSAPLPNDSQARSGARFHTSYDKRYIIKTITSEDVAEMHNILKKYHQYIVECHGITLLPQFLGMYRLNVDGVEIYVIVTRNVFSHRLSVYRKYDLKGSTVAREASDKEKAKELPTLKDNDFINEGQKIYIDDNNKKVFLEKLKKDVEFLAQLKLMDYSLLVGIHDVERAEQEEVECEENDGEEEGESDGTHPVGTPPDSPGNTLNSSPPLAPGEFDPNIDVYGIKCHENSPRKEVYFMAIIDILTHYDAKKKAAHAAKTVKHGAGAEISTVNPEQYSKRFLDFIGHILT
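ADP-Glo luminescence end-point read after a 60 min room-temperature kinase reaction of PI5P4Kalpha plus substrate, initiated with ATP at 5 microM final. Buffer: 0.038 M HEPES pH 7.4, EGTA, 0.1% CHAPS, 5% DMSO.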
GCN5L2 inh = qHTS Assay for Inhibitors of GCN5L2 | GCN5L2 HAT assay, ThioGlo1 CoA-SH fluorescence | Potency, µM (highest dose often 58.9 µM), inactives show top-dose activity change, negative = inhibition, most hits filed as inhibitors | 0.21% of 390,000 active | AID 504327, 2011; also: potency is read from the fitted curve at half-maximal effect; % is scaled to controls: 0 for no effect and ±100 for the full control effect
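qHTS, 1536-well. 20nM enzyme, pH 7.5 HEPES/EDTA/Tween-20 buffer; 15 min compound preinc., RT. Start: 75uM H3(1-25), 70uM AcCoA, 50uM ThioGlo1. Read Ex340/Em540 at t=0 (autofluorescence flag) and t=20 min.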
RECQ1 inh = qHTS Assay for Inhibitors of RecQ-Like Dna Helicase 1 (RECQ1); 0.54% of 240,000 active; Potency, µM (highest dose often 57.3 µM), inactives show at the highest dose activity, negative = inhibition, usual class: inhibitors; AID 2549, 2010; RECQ1 DNA unwinding, red fluorescence kinetic read;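 also: potency is read from the fitted curve at half-maximal effect; plate controls were vehicle for no effect and no enzyme for full effect; nearly all actives have a fitted effect of over 30% in size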
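RECQ1T1 50 nM; forked duplex (20 bp + 30-nt ss tails) 200 nM, ATP 2 mM final; pH 8.0, 2 mM MgCl2, 2.5 ug/ml poly(dI-dC); 15 min compound preincubation; discontinuous kinetic read over 2 h at RT.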
APEX1 inh = qHTS Assay for Inhibitors of the Human Apurinic/apyrimidinic Endonuclease 1 (APE1); DNA repair nuclease/redox regulator APEX1 (Homo sapiens), P27695; recombinant APE1, TAMRA/BHQ-2 abasic DNA cleavage fluorescence; Potency, µM (series often up to 65.8 µM), inactives show top-dose activity change, negative = inhibition, usual class: inhibitors; 0.35% of 350,000 active;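 also: potency is read from the fitted curve at half-maximal effect; plate controls were vehicle for no effect and reference inhibitor for full effect; nearly all actives have a fitted effect of over 55% in size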
Target sequence (P27695 whole entry, looked up): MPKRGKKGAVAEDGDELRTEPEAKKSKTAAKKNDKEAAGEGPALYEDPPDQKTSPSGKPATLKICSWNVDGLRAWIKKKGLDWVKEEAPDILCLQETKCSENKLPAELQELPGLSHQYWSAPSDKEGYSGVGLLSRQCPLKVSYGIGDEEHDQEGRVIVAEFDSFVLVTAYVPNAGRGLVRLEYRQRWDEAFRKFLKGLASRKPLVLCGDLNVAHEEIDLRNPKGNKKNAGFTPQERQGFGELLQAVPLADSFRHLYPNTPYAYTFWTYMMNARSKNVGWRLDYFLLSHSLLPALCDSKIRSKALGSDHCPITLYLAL
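Readout is kinetic fluorescence (ex 525, em 598 nm) from cleavage of 50 nM TAMRA/BHQ-2 THF abasic duplex by 0.75 nM APE1, compound added 15 min beforehand at RT.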
BLM helicase inh = qHTS Assay for Inhibitors of Bloom's syndrome helicase (BLM); 0.2% of 350,000 active; recombinant BLM DNA unwinding, fluorescence dequenching; Potency, µM (top dose mostly 56.1 µM), for inactives: top-dose activity change, negative = inhibition, most hits filed as inhibitors; AID 2528, 2010; RecQ-like DNA helicase BLM (Homo sapiens), P54132;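 also: potency is read from the fitted curve at half-maximal effect; plate controls were vehicle for no effect and no enzyme for full effect; nearly all actives have a fitted effect of over 35% in size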
FEN1 inh-1 = qHTS Assay for the Inhibitors of Human Flap endonuclease 1 (FEN1); Potency, µM (series often up to 114 µM), for the others: top-dose activity change, negative = inhibition, most hits filed as inhibitors; P39748; AID 588795, 2011; 0.35% of 390,000 active; Recombinant FEN1 flap cleavage, fluorescence, 15 min; also: potency is read from the fitted curve at half-maximal effect; % is scaled to controls: 0 for no effect and ±100 for the full control effect; nearly all actives have a fitted effect of over 65% in size
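Quantitative HTS format: each compound was titrated, incubated with 10 nM nuclease for 15 min at room temperature, then challenged with flap substrate at 50 nM final. Signal change over 15 min gave concentration–effect curves.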
FEN1 inh-2 = qHTS Assay for the Inhibitors of FEN1: Confirmatory Assay for Cherry-picked Compounds; shares compounds with FEN1 inh-1; FEN1 flap cleavage, TAMRA/BHQ2 fluorogenic DNA substrate; Potency, µM, actives largely listed as inhibitors; 79% of 880 active; also: potency is read from the fitted curve at half-maximal effect; nearly all actives have a fitted effect of over 60% in size
The depositor's hits bear a star; [ ] = remark or other dose. Compounds with a hit are over-represented: about 1.5% of the library has one in this group of screens. Unless noted, calls follow the shape of the dose curve; as a rule, active = well fitted curve in the direction sought with a large enough effect; inconclusive = small, poorly fitted or top-dose-only effect, or another doubt; inactive = no such curve, though single readings can be large; an effect the other way counts as inactive or inconclusive.

How did COc1cc([N+](=O)[O-])cc(/C=C2/SC(=S)N(Cc3ccccc3)C2=O)c1O do in these assays?
PI5P4Ka inh: -71*; GCN5L2 inh: inconclusive; APEX1 inh: -21%; BLM helicase inh: inconclusive; FEN1 inh-1: 16µM*; FEN1 inh-2: 21*

Results for CC(C)c1ccc(N2C(=O)/C(=C/N(C)C)SC2=S)cc1 ?
PI5P4Ka inh: -27; GCN5L2 inh: -8%; RECQ1 inh: 32µM*; APEX1 inh: 28µM*; BLM helicase inh: 35%; FEN1 inh-1: 32µM*; FEN1 inh-2: 30*

Results for CN1CCC(=O)N(C(CSc2ccc(Br)cc2)c2ccccc2)CC1 (stereo not drawn) ?
RECQ1 inh: 7%; APEX1 inh: -4%; BLM helicase inh: 5%; FEN1 inh-1: -21%

What do the screens show for `Cc1ccccc1C1=C/C(=C(\SS/C(C(=O)c2ccc(OCC(=O)O)c(Cl)c2Cl)=C2\C=C(c3ccccc3C)SS2)C(=O)c2ccc(OCC(=O)O)c(Cl)c2Cl)SS1`?
PI5P4Ka inh: -98*; FEN1 inh-1: 56µM*; FEN1 inh-2: inconclusive

What do the screens show for `O=C1CN(C(=O)COC(=O)c2ccc([N+](=O)[O-])s2)c2ccccc2N1`?
PI5P4Ka inh: 6; GCN5L2 inh: 1%; APEX1 inh: inconclusive; FEN1 inh-1: inconclusive; FEN1 inh-2: 7.6*

Results for CC12CCC=CC1C(c1ccc(C(F)(F)F)cc1)N(Cc1ccccc1)C2=O (stereo not drawn) ?
RECQ1 inh: -11%; APEX1 inh: 0%; BLM helicase inh: -16%; FEN1 inh-1: -5%

Results for COc1ccccc1N1C(=N)S/C(=C\c2ccc(-c3ccccc3C(=O)O)o2)C1=O ?
PI5P4Ka inh: inconclusive; GCN5L2 inh: -12%; RECQ1 inh: inconclusive; APEX1 inh: 28µM*; BLM helicase inh: 2%; FEN1 inh-1: 45µM*; FEN1 inh-2: inconclusive

Results for C=C1C=C(C(F)F)n2ncc(C(=O)NCc3ccccc3Cl)c2N1 ?
APEX1 inh: 40%

What do the screens show for `COc1cc(-c2nnc(COC(=O)c3ccc([N+](=O)[O-])o3)o2)cc(OC)c1OC`?
PI5P4Ka inh: 5; FEN1 inh-2: 8.5*

Results for Cc1ccc(Nc2ccc(C(=O)O)cc2[N+](=O)[O-])cc1 ?
PI5P4Ka inh: -25; GCN5L2 inh: 1%; APEX1 inh: 9%; BLM helicase inh: -2%; FEN1 inh-1: -11%

What do the screens show for `O=C(Cl)COCc1ccccc1`?
GCN5L2 inh: 0%; RECQ1 inh: 17%; APEX1 inh: 10%; BLM helicase inh: 0%

Results for CC(C)Cn1c(N)c(C(=O)COC(=O)c2ccc([N+](=O)[O-])o2)c(=O)n(C)c1=O ?
PI5P4Ka inh: -7; GCN5L2 inh: -5%; RECQ1 inh: -10%; APEX1 inh: -6%; BLM helicase inh: -5%; FEN1 inh-1: inconclusive; FEN1 inh-2: 9.5*

What do the screens show for `CC(=O)Nc1ccc(NC(=O)COC(=O)c2ccc([N+](=O)[O-])o2)cc1`?
PI5P4Ka inh: -2; GCN5L2 inh: -1%; APEX1 inh: -39%; FEN1 inh-1: 20µM*; FEN1 inh-2: 15*

What do the screens show for `NS(=O)(=O)c1ccc(NC(=O)N2c3ccccc3Sc3ccccc32)cc1`?
GCN5L2 inh: 3%; RECQ1 inh: inactive; APEX1 inh: inconclusive; BLM helicase inh: 2%; FEN1 inh-1: 4%

Results for Nc1nc(C23CC4CC(CC(C4)C2)C3)[nH]c(=O)n1 ?
PI5P4Ka inh: 0; GCN5L2 inh: -12%; RECQ1 inh: -2%; APEX1 inh: -3%; BLM helicase inh: -7%; FEN1 inh-1: inconclusive; FEN1 inh-2: 34*

What do the screens show for `O=C1SC(SCc2ccccc2)=N/C1=C\c1ccc(C(=O)O)cc1`?
PI5P4Ka inh: -7; GCN5L2 inh: -6%; RECQ1 inh: 0%; APEX1 inh: 1%; BLM helicase inh: -6%; FEN1 inh-1: -8%

Results for CC1(OC(=O)c2cnc3ccccc3n2)C(=O)C=C2C=C3CCCN3C=C2C1=O (stereo not drawn) ?
RECQ1 inh: 2%[11.5 µM]; APEX1 inh: -2%[12.4 µM]; BLM helicase inh: -3%[12.4 µM]

Results for CCCCN(C)C1=CC2=CC(=C(C#N)C#N)CCC2CC1 (stereo not drawn) ?
PI5P4Ka inh: -4; GCN5L2 inh: -5%; RECQ1 inh: 14µM*; APEX1 inh: 6%; BLM helicase inh: 13µM*; FEN1 inh-1: 22µM*; FEN1 inh-2: 76*

How did O=C(COC(=O)c1ccc([N+](=O)[O-])o1)NC1CCCCC1 do in these assays?
PI5P4Ka inh: 0; GCN5L2 inh: -7%; APEX1 inh: -16%; FEN1 inh-1: inconclusive; FEN1 inh-2: 6.7*

Results for COc1ccc(CNc2nc(-c3ccc(C(=O)N(C)C)cc3)nc3ccccc23)c(OC)c1 ?
GCN5L2 inh: -25%; RECQ1 inh: -5%; APEX1 inh: 1%; BLM helicase inh: 6%

What do the screens show for `O=C1c2ccc3c4c(ccc(c24)C(=O)N1NC(=O)C(F)(F)F)CC3`?
GCN5L2 inh: -6%; RECQ1 inh: inconclusive; APEX1 inh: inconclusive; BLM helicase inh: -1%; FEN1 inh-1: 56µM*; FEN1 inh-2: 60*

What do the screens show for `O=C(COC(=O)c1ccc([N+](=O)[O-])o1)NCc1ccc(F)cc1`?
PI5P4Ka inh: 0; GCN5L2 inh: -1%; APEX1 inh: -12%; FEN1 inh-1: inconclusive; FEN1 inh-2: 13*

Results for CC1=NC(Nc2nc(C)c3ccccc3n2)=NC(C)(C)C1 ?
PI5P4Ka inh: -10; GCN5L2 inh: 0%; RECQ1 inh: 1%; APEX1 inh: -2%; BLM helicase inh: 84%; FEN1 inh-1: 40µM*; FEN1 inh-2: 48*

What do the screens show for `COc1ccccc1NC(=O)COC(=O)c1ccc([N+](=O)[O-])s1`?
PI5P4Ka inh: 3; GCN5L2 inh: -10%; RECQ1 inh: -3%; APEX1 inh: inconclusive; BLM helicase inh: -7%; FEN1 inh-1: -10%; FEN1 inh-2: 7.6*

What do the screens show for `CCCN1CNc2c(c(=O)[nH]c(=S)n2CCc2ccccc2C)C1`?
FEN1 inh-1: 14%
